Data: the supplement of paper PMC11482750
± gives the standard deviation of the averaged measurements.

compound: CCCCCC(C)=O [2-heptanone]; experiment: control-subtracted net OSN firing rate; higher = stronger neuronal activation; conditions: odorant dilution (vol/vol): 1/100
Procedure: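 Single sensillum recordings from olfactory sensory neurons. The neurons sit in the maxillary palp or antennal sensilla of D. melanogaster (wild type, mutants, or at1 empty-neuron lines expressing Or42a homologs or the A181D S307P mutant) and of four Scaptomyza species. Each odorant was given as a 1 s pulse from 20 µl loaded on filter paper at 1:100 vol/vol, diluted in mineral oil (γ-hexalactone in DMSO). Spikes were counted in a 0.5 s window starting 0.2 s after onset, background was subtracted, the count was doubled, and the mean solvent-control response was subtracted.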

Target | control-subtracted net OSN firing rate
S. hsui pb2b-like | 8.67 ± 16 spikes/s
S. hsui pb2a-like | 8.67 ± 6.3 spikes/s
S. montana pb3b-like | -2 ± 6.5 spikes/s
S. hsui pb1b-like | -8.33 ± 8 spikes/s
Canton-S (D. melanogaster) pb1a | 161 ± 48 spikes/s
S. hsui pb3b-like | -6.67 ± 5.9 spikes/s
S. pallida pb3a-like | 115 ± 19 spikes/s
S. pallida pb3b-like | -7.67 ± 13 spikes/s
Canton-S (D. melanogaster) pb2a | 3.71 ± 7.3 spikes/s
S. montana pb1b-like | -12.3 ± 22 spikes/s
S. hsui pb1a-like | 136 ± 22 spikes/s
S. flava pb2a-like | 7.33 ± 3.7 spikes/s
Canton-S (D. melanogaster) pb3b | 16.3 ± 24 spikes/s
Canton-S (D. melanogaster) pb1b | -10 ± 9.1 spikes/s
S. montana pb2a-like | 7 ± 13 spikes/s
S. flava pb3b-like | -8.67 ± 26 spikes/s
S. montana pb1a-like | 64.7 ± 19 spikes/s
S. montana pb2b-like | 8 ± 10 spikes/s
S. flava pb3a-like | 133 ± 40 spikes/s
S. pallida pb2b-like | 26.3 ± 7.8 spikes/s
S. hsui pb3a-like | 148 ± 31 spikes/s
Canton-S (D. melanogaster) pb3a | 5.67 ± 5.5 spikes/s
S. flava pb1b-like | -22 ± 27 spikes/s
S. montana pb3a-like | 97.3 ± 25 spikes/s
S. flava pb1a-like | 104 ± 19 spikes/s
Canton-S (D. melanogaster) pb2b | 0.286 ± 11 spikes/s
S. pallida pb1a-like | 95.7 ± 29 spikes/s
S. pallida pb2a-like | 7.67 ± 6.6 spikes/s
S. flava pb2b-like | -1 ± 14 spikes/s
S. pallida pb1b-like | -9 ± 13 spikes/s
